# Test system: VDR:RXRa (NR concentration 270 nM, RXRa partner concentration 90 nM)
# Test: PBM binding z-score (relative to random genomic background probes); higher = stronger binding; sequences stand for … in GC…GCGATTGACAGCGTAGAATGAAGG
# Protocol: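 Protein-binding microarray (Agilent 4x180K custom design, double-stranded 60-nt probes: 5' GC cap, 34-nt variable region, 24-nt constant primer region; full probe sequence given). Purified or IVT nuclear receptor:RXRα heterodimers (3:1 NR:RXRα, mostly 270:90 nM) or homodimers were incubated for 1 h in PBS with 2% milk and no ligand, then detected with Alexa488 antibodies. Fluorescence from o1-orientation probes (~5 replicates averaged) was converted to z-scores against 500 random hg19 background probes. Variable regions are seed direct-repeat (DR0–DR5) sites, all their single-nucleotide variants and half-site ablations.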
row,Sequence,PBM binding z-score
1,TCAGACAGGTGAAAGTAACTCAGGTACGCAGTCG,0.591
2,ATATGTAGGTTAGCTGGGGGCATTCAGACTAGGC,4.08
3,TAGCTTAGGTCATTCAGGGGCCAGTATAGAAAGC,3.19
4,CCGACTGGGGCAAGGCTACCATAACGCACAGCCA,-0.501
5,ACTATTAGTTGACTTATGGCAACCGATACGACGC,0.458
6,TCTACTTGGTCAAAGGTCACACACTCGAAATGCG,5.28
7,ATCGAAAGGTCGAGGTGAGTAAAGAGAAAGGGAA,2.25
8,TATACAGGGTCAAAGACCAGAGTACGAATGTCGA,4.43
9,TCTTGTAGATTAATAGAGGTTAAGAAAGTGCGCT,2.11
10,TCTTGTAGTTCAATAGAGGTTAAGAAAGTGCGCT,3.41
11,ATCCCTAGGTAACCAAGTTCAGTGAATGCCGAAC,4.31
12,GCATATAGGTAATACAAGGTGAATGTCCGATTGT,0.106
13,CCTAGTTTGTCAGGAGGTCACACACCGGATATGA,4.19
14,TCATATAGGTTATACAGGTGAAAGTCGGCATCTA,2.48
15,AGAATAAGGTTATTAAGATCAGGGAATTGCGGTC,1.95
16,AGTCAACGTTCAGGACGAGGTAACGTAAAGCACG,-0.317
17,CCTACTGGGGCAGAAAGGTTACCATACCATCCGG,0.923
18,CCAGACAGGTGAGAAGGTAACTCCGCCTCGATTA,-0.335
19,CCAGACAGGTCAGAAGGTAACTCAGCCTCGATTA,1.44
20,CCTTACGGGTCACACCAGGTTATAGCATCGGAGT,4.89

row,Sequence,PBM binding z-score
1,AGTCAAAGTTCATCTAGGTAGCGTAAGATATGCT,4.94
2,ACTTACAGGTCAACGAGGTTATAGCACGCGTATA,7.66
3,CAAACTAGGTCACGAAAGGTCACAGTCGAATGAC,6.75
4,ACTATTAGTTCACTTAGGGCAACCGATACGACGC,2.52
5,CTCGAAAGGTCGTGCGCAGGTGAGTATACCAAAC,3.64
6,CCTGCTAGGTCATGGTCTGCTAATCTACAGTATG,1.58
7,CCTACTGGTCCAAAAAGGTCATTGATGCCGATAA,4.99
8,CGTCAAAGTTCAACGAAGGTAACGTAAAGCACGC,4.39
9,ATCTCTGGGTAACAAGTTCAGTGAAAGAGAGGAC,2.8
10,CGAACTAGGACAGAACAGGACAGTGAAGGATGAT,-0.358
11,GCTGCTAGGTCAACTGATGGTAAGCTAAAGCTCG,1.23
12,TATAGAGGGTCAAAGGCCAGAGTACGAATGTCGA,3.83
13,CCCAGTTGGTCAAGGTCACACACGCTATAGGTAC,4.58
14,ACAGACAGGTGATGGAGGTAACTCAGGCTATCAT,0.681
15,ACTATTAGTTGAGACGAGGGCAACCAATAGGTTG,0.987
16,CCGGACAGGTGAGAAGGTAACTCAGCCTCGATTA,-0.403
17,GTACCAAGGTCAATAGGTCGTTGATGAGTAGGCG,4.69
18,TCTAGTTGGTCAAAGGTAACACACTCGAAATGCG,1.7
19,TCTTGTAGATCAATAAAGGTTAAGAAAGTGCGCT,2.18
20,ACTAGTTGGTCAGCTAAGGTCACACACAATTCGG,3.99
